The source made the active and inactive calls. Rule for the calls: active = hit-call score of the fitted dose curve at least 0.9, where 1 is the maximum; inactive = score below 0.9.
assay: BSK_LPS_SRB: Viability Assessment in the BioMAP Diversity Plus: LPS Assay (AID 2283079); conditions: primary human HUVEC with PBMC;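 note: measured one day after compound addition; fitted in both directions against DMSO so loss or gain of signal counts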
Description: BSK_LPS is a cell-based, multiplexed-readout assay that uses umbilical vein endothelium and peripheral blood mononuclear cells, a human vascular primary cell co-culture, with measurements taken at 24 hours after chemical dosing in a 96-well plate.BSK_LPS_SRB is an assay component measured in the BSK_LPS assay. It measures 0.1% sulforhodamine related to cell death using Sulforhodamine staining technology.Data from the assay component BSK_LPS_SRB was analyzed into 1 assay endpoint. This assay endpoint, BSK_LPS_SRB, was analyzed with bidirectional fitting relative to DMSO as the negative control and baseline of activity. Using a type of viability reporter, gain or loss-of-signal activity can be used to understand changes in the signaling. Furthermore, this assay endpoint can be referred to as a primary readout, because this assay has produced multiple assay endpoints where this one serves a signaling function. To generalize the intended target to other relatable targets, this assay endpoint is annotated to the cell morphology intended target family, where the subfamily is cell conformation.
The levels of cell surface (or secreted, indicated by the prefix "s") biomarker endpoints were measured by ELISA. Overt cytotoxicity to cells in confluent adherent cultures (all systems other than the BT system) was assessed by measuring total protein levels using sulforhodamine B (SRB) staining in parallel cultures at the time of biomarker measurements, indicated as SRB endpoints. For proliferation assays for adherent cell types, individual cell types are cultured at sub-confluence and relative cell numbers quantified by SRB staining at time points optimized for each system (48 h: 3C and CASM3C systems; 72 h: BT and HDF3CGF systems; 96 h: SAg system). SRB was performed by staining cells with 0.1% SRB after fixation with 10% TCA and reading wells at 560 nm.Viability and proliferation of PBMC (T cells) was quantified by Alamar Blue reduction for the SAg and BT systems. For PBMC viability (referred to as PBMC Cytotoxicity within the assay endpoint names), cells were plated (75,000/well in a 96-well plate) and then chemical samples added for 1 h before addition of activators, SEB and TSST-1 (20 ng/mL final concentration each). Cells were incubated for 90 h. Then, Alamar Blue (20 uL/well) (Invitrogen, Cat DAL1100) was added for 6 h, and the plates were read with a fluorescence microplate reader at 546/580 nm (excitation/emission). For PBMC proliferation, cells were plated and activated as above but incubated for only 16 h prior to addition of Alamar Blue. Plates were read after 6 h.

| Structure (SMILES) | AC50 | outcome |
| --- | --- | --- |
| COC(=O)[C@H]1[C@H]2C[C@@H]3c4[nH]c5cc(OC)ccc5c4CCN3C[C@H]2C[C@@H](OC(=O)c2cc(OC)c(OC)c(OC)c2)[C@@H]1OC | 21.8 µM (active) |  |
| CC1=C(C)S(=O)(=O)CCS1(=O)=O |  | inactive |
| OCC(O)CO |  | inactive |
| COC(=O)CCCC(=O)OC |  | inactive |
| CCOCCOCCO |  | inactive |
| COC(=O)CCC(=O)OC |  | inactive |
| Cc1ccc(C(C)(C)C)c(O)c1 |  | inactive |
| CCc1nc(N)nc(N)c1-c1ccc(Cl)cc1 |  | inactive |
| O=C1OC(c2ccc(O)cc2)(c2ccc(O)cc2)c2ccccc21 | 31.9 µM (active) |  |
| O=C1O[C@H]([C@H](O)CO)C(O)=C1O |  | inactive |
| CC(C)(C)c1ccccc1 |  | inactive |
| CC(=O)S[C@H](C(=O)N[C@H]1Cc2ccccc2[C@H]2CCC[C@@H](C(=O)O)N2C1=O)C(C)C |  | inactive |
| CCc1cc(C2=C(C(=O)O)N(c3ccccc3C(F)(F)F)S(=O)(=O)c3ccccc32)cc2c1OCO2 |  | inactive |
| CCCCC(CC)COC(=O)CCCCCCCC(=O)OCC(CC)CCCC (stereo not given) |  | inactive |
| CN(C)C(=O)NC1(c2ccccc2)CCN(CCC[C@]2(c3ccc(Cl)c(Cl)c3)CCCN(C(=O)c3ccccc3)C2)CC1 |  | inactive |
| O=C1NC(=O)C(c2ccccc2)(c2ccccc2)N1 |  | inactive |
| OCC(CO)n1cnc(-c2ccc(F)cc2)c1-c1ccnc(Oc2ccccc2)n1 |  | inactive |
| Cc1c(C)c2c(c(C)c1O)CCC(C)(COc1ccc(CC3SC(=O)NC3=O)cc1)O2 (stereo not given) | 26.3 µM (active) |  |
| CC(=O)O[C@]1(C(C)=O)CC[C@H]2[C@@H]3C=C(Cl)C4=CC(=O)[C@@H]5C[C@@H]5[C@]4(C)[C@H]3CC[C@@]21C | 30.9 µM (active) |  |
| CCN(CC)CCOc1ccc(C(=C(Cl)c2ccccc2)c2ccccc2)cc1 | 10.4 µM (active) |  |

| Structure (SMILES) | AC50 | outcome |
| --- | --- | --- |
| CCCCCCC(C=O)=Cc1ccccc1 | 29.3 µM (active) |  |
| CCCCCCCC(=O)OC |  | inactive |
| CN(C)CCCN(C)CCCN(C)C |  | inactive |
| NC1CCCCC1 |  | inactive |
| COc1ccc(OC(F)(F)F)cc1CN[C@H]1CCCN[C@H]1c1ccccc1 | 20 µM (active) |  |
| Nc1nc(Cl)nc2c1ncn2[C@H]1C[C@H](O)[C@@H](CO)O1 | 0.814 µM (active) |  |
| CO[C@@H]1COCC[C@@H]1N[C@@H]1CC[C@@](C(=O)N2CCc3ncc(C(F)(F)F)cc3C2)(C(C)C)C1 |  | inactive |
| O=C(NS(=O)(=O)/C=C/c1cccs1)c1ccc(F)cc1Br |  | inactive |
| NC=O |  | inactive |
| CC(C)COC(=O)CCCCC(=O)OCC(C)C |  | inactive |
| CC1(C)C(=O)NC(=O)N1CO |  | inactive |
| NCCOCCOCCN |  | inactive |
| CCCC(=O)O |  | inactive |
| CCCCc1nc2cccnc2n1Cc1ccc(-c2ccccc2-c2nnn[nH]2)cc1 |  | inactive |
| O=C(O)CN(CC(=O)O)CC(=O)O |  | inactive |
| CCCCOC(=O)CCCCC(=O)OCCCC |  | inactive |
| Cc1cc(Cc2ccc(N)c(C)c2)ccc1N |  | inactive |
| C#CC(O)C(CC)CCCC (stereo not given) |  | inactive |
| CC(=O)OC1CC(C)OC(C)O1 (stereo not given) |  | inactive |
| O=Cc1ccccc1C=O |  | inactive |
